Drawing on paper PMC5101189, this text covers cross-linked residues for six substances.

Among the targets are SPC24 (UniProt Q8NBT2); SPC25 (UniProt Q9HBM1); NSL1 (UniProt Q96IY1); DSN1 (UniProt Q9H410); ZWINT (UniProt O95229); MIS12 (UniProt Q9H081); PMF1 (UniProt Q6P1K2).
What all share (test): cross-linking mass spectrometry
What all share (conditions): BS3, purified complex

Chain of NDC80, O14777 (O14777 whole entry): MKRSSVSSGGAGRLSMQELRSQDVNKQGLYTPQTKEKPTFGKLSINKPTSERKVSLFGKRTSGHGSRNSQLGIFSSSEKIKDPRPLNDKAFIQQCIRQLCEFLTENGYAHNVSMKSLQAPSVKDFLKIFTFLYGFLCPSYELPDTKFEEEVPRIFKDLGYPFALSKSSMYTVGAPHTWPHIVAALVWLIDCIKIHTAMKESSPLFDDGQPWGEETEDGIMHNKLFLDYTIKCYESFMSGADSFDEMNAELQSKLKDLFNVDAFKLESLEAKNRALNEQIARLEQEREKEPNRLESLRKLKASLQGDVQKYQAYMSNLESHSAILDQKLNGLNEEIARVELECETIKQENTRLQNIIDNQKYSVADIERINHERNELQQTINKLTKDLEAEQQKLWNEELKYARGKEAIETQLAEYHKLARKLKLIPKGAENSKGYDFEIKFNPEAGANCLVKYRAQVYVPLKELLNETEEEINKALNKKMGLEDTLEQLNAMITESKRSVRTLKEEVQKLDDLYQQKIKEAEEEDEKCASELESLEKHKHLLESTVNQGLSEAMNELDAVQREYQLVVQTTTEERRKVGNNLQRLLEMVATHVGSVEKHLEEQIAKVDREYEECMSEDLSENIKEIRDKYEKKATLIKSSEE
Chain of NSL1 (Q96IY1 whole entry): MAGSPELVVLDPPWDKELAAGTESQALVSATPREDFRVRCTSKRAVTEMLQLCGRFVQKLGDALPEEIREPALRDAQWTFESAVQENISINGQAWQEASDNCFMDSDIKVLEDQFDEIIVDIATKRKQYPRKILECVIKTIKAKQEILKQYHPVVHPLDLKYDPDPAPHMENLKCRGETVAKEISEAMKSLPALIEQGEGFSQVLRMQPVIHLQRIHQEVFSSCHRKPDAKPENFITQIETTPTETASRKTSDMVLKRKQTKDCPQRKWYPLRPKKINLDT
Chain of CENPC, Q03188 (Q03188 whole entry): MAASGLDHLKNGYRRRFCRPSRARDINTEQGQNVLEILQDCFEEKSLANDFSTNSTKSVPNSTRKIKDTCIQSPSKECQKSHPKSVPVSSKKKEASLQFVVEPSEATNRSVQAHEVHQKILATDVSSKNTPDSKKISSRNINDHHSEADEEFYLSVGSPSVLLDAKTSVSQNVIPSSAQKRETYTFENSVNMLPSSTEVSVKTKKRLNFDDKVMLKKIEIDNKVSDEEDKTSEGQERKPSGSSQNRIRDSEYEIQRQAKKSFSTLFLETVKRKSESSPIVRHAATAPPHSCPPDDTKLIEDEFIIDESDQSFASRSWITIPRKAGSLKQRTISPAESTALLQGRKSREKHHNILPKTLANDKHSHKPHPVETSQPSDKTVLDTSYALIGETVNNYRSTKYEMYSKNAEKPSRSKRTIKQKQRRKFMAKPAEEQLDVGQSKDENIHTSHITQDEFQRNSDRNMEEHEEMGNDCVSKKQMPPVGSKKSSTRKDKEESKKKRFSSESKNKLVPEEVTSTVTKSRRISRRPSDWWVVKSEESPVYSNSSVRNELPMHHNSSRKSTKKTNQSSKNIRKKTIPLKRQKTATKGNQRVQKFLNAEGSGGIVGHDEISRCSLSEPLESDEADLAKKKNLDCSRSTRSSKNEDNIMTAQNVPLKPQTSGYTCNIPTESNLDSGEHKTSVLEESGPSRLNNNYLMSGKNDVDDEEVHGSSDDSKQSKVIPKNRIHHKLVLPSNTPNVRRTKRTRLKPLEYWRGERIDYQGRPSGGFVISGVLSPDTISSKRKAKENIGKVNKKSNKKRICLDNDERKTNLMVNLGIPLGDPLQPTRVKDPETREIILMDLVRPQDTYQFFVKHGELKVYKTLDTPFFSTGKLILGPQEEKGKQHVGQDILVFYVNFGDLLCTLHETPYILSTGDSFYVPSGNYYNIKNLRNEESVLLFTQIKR
Chain of SPC24 (Q8NBT2 whole entry): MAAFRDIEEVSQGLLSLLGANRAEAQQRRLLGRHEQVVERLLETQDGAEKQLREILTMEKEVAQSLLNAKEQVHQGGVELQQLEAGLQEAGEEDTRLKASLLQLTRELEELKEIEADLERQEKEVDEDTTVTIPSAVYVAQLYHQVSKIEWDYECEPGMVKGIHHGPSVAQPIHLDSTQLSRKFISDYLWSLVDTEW
Chain of PMF1 (Q6P1K2 whole entry): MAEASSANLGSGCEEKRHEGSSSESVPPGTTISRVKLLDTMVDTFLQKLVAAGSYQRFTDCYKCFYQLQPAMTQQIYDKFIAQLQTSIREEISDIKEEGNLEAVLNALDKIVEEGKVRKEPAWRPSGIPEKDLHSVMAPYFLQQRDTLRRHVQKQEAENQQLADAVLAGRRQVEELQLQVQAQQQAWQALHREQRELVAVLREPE
Chain of PMF1, Q6P1K2 (Q6P1K2 whole entry): as above
Chain of KNL1, Q8NG31 (Q8NG31 whole entry): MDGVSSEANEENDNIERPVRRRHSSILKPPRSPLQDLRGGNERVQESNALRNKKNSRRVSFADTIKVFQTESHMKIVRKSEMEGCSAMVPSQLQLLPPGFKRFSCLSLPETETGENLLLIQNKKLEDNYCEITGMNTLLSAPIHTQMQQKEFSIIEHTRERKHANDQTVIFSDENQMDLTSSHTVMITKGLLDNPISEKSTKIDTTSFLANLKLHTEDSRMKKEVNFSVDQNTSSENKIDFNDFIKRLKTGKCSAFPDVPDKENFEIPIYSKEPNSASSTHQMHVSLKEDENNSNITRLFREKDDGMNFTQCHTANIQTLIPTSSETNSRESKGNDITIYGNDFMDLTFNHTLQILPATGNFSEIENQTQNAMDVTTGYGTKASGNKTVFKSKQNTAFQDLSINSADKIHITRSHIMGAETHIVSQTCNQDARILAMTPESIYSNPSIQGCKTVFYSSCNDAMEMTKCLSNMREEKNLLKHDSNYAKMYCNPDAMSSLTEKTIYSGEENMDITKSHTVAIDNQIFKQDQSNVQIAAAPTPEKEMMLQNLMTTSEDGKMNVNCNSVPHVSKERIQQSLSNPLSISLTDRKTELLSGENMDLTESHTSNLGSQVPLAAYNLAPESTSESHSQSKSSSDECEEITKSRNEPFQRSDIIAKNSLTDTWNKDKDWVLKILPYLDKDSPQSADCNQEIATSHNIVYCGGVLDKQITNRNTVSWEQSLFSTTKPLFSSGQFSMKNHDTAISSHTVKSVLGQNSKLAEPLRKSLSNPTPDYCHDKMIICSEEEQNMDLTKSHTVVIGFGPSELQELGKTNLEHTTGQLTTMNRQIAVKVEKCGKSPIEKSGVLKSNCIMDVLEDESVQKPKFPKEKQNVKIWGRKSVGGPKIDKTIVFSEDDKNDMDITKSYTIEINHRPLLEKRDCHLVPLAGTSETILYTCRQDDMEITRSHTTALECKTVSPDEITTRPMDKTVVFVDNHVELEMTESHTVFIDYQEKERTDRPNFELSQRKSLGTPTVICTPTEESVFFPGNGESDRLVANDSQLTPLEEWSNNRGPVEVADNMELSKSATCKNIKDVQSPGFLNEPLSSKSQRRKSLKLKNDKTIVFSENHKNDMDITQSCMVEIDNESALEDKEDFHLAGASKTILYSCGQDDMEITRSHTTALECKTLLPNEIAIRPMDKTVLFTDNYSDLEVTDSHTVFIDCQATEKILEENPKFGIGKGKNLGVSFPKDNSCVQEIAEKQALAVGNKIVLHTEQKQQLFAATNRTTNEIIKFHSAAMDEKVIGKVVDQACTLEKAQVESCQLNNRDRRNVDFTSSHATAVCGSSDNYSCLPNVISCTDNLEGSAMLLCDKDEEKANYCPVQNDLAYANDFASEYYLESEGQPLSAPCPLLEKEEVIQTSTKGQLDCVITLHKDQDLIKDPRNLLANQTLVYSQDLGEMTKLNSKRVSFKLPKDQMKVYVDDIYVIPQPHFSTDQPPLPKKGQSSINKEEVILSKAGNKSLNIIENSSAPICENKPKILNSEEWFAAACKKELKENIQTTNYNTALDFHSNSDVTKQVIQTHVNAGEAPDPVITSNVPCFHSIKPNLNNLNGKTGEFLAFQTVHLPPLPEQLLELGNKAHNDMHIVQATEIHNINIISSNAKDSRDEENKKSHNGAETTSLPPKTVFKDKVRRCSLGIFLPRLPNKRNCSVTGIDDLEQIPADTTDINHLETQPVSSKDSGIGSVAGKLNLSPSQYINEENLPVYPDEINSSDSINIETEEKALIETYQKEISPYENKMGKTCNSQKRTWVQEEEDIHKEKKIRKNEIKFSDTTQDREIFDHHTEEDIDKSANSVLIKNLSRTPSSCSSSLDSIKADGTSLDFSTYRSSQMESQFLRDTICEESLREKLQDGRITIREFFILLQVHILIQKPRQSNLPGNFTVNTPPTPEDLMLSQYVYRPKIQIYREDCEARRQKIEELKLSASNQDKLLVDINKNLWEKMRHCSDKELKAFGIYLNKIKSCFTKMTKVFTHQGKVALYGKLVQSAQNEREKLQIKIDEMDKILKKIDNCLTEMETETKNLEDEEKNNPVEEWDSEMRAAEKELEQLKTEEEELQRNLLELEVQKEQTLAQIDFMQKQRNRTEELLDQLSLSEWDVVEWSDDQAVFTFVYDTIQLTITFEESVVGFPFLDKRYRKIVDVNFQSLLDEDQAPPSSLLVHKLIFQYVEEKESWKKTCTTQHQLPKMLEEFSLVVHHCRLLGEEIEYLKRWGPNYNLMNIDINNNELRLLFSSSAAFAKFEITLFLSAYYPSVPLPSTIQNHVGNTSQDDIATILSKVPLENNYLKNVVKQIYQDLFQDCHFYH
Chain of MIS12 (Q9H081 whole entry): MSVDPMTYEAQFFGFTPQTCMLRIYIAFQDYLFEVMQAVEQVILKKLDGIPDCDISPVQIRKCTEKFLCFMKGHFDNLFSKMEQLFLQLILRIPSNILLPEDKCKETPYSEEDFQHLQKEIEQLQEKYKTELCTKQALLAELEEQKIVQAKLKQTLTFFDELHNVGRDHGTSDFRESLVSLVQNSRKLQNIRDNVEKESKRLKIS
Chain of NSL1, Q96IY1 (Q96IY1 whole entry): as the sequence (Q96IY1 whole entry) above

On to PMF1, Q6P1K2, for which, in the experiment with SPC24, the cross-linked residues result is “K79 - K98”. For the substance NSL1, Q96IY1, the cross-linked residues result in the experiment with SPC25 is reported as “K275 - K203”. Consider ZWINT, O95229, for which, in the experiment with NSL1, the cross-linked residues result is reported as “K196 - K262”. The same measure, in the same setting: the value for KNL1, Q8NG31 was “K2247 - K268”. With NDC80, O14777, the cross-linked residues result in the experiment with DSN1 was “K300 - K315”; with SPC24, “K624 - K50”; with ZWINT it was “K271 - K141”. Take CENPC, Q03188: the cross-linked residues entry is recorded as “K45 - K81” with MIS12 and “K45 - K48” in the experiment with PMF1.
